The values that follow come from PubChem BioAssay (NCATS).

Unmarked numbers belong to inactive results. Records with an inconclusive call do not appear. Activity calls are given as the source filed them. Unless noted, the call rests on the fitted dose curve; in most records, active means well fitted curve in the direction sought with a large enough effect; inconclusive means small, poorly fitted or top-dose-only effect, or another doubt; inactive means no such curve, though single readings can be large; an effect the other way counts as inactive or inconclusive.

Test [1] concerns the target Lysosomal acid glucosylceramidase (Homo sapiens) (UniProt P04062). In words: Glucocerebrosidase-p2 (AID 348; in the data active means potency below about 10 µM; further: potency means the concentration at half of the fitted maximal effect). The following applies: purified GBA, blue fluorogenic substrate, 40 min. In a few lines:
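Normal human glucocerebrosidase (0.2 nM) with blue fluorogenic substrate (80 uM final) in citrate/phosphate pH 5.9 with 10mM sodium taurocholate, 0.01% tween-20; 40 min RT, NaOH/glycine stop; fluorescence Ex 365/Em 440; AC50 from a titration from 0.6 nM upwards.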

Test [2] is described as follows: AP1 Signaling Pathway (AID 357; active means well fitted curve in either direction with a large enough effect, not every such curve was filed as active;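 further: ME-180 reporter cells stimulated with EGF at its EC50 level; on the % scale 0 is the no-effect control and ±100 the full control effect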). The following applies: ME-180 AP-1-bla reporter, EGF-induced, beta-lactamase ratio, 5 h; at 7.69 µM (top of the series) unless noted. The method in brief: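 AP-1-bla ME-180 cells, Opti-MEM + 0.5% dialyzed FBS, plated overnight 37 °C. Cpd titration + EC50 EGF, 5 h 37 °C. CCF4 2.5 h RT; ex 405, em 460/530 ratio → %activity, AC50.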

In test [3] the target is Cytochrome P450 1A2 (Homo sapiens) (UniProt P05177). In words: p450-cyp1a2 (AID 410; calls by dose curve; further: potency means the concentration at half of the fitted maximal effect). Particulars: recombinant CYP1A2, luciferin-ME demethylation, luminescence; series mostly up to 57 µM. The method in brief: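 20nM CYP1A2, 100uM Luciferin-ME (=Km), 100mM KPO4; cpd 10 min RT; +NADPH regen, 60 min RT; stop/detect 20 min; luminescence. Normalized to furafylline 57 uM = full inhibition.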
Chain of Cytochrome P450 1A2 (Homo sapiens) (P05177 whole entry, looked up): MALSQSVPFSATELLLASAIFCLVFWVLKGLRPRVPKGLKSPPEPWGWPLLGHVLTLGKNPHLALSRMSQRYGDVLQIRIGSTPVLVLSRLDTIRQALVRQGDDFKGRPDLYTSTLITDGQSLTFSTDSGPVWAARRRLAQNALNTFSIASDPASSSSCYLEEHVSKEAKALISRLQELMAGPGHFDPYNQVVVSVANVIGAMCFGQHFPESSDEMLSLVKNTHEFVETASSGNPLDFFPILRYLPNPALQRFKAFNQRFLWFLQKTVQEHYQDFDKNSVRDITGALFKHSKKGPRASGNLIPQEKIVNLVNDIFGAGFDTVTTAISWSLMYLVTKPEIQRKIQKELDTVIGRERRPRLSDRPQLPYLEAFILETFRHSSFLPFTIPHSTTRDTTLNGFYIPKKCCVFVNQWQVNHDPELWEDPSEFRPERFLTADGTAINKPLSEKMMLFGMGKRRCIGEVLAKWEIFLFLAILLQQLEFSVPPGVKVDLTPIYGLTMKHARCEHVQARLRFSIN

Test [4] is described as follows: NFAT Signaling Pathway (AID 444; active means well fitted curve in either direction with a large enough effect, not every such curve was filed as active;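 further: carbachol stimulus at about its EC50 of 1 µM final; on the % scale 0 is the no-effect control and ±100 the full control effect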). Particulars: Jurkat NFAT-bla M1, carbachol, beta-lactamase ratio, 5 h; at 7.69 µM (top of the series) unless noted. The method in brief: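 Jurkat cells carrying an NFAT-driven β-lactamase reporter and co-transfected muscarinic M1 receptor were treated with compound plus carbachol (1 uM final, an EC50 level) for 5 h at 37 °C. CCF4 loading followed for 1 h at RT; 460/530 nm ratio gave %activity.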

Test [5] in a line: Stat Signaling Pathway (AID 446; active means well fitted curve in either direction with a large enough effect, not every such curve was filed as active;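 further: ME-180 cervical cancer cells given 40 pM IL-6 alongside compound; SIE-controlled beta-lactamase reporter measured as 460/530 nm FRET emission ratio; on the % scale 0 is the no-effect control and ±100 the full control effect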). Particulars: ME-180 SIE beta-lactamase reporter, IL-6 stimulated, 5 h; at 7.69 µM (top of the series) unless noted. In a few lines: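 Emission at 460 and 530 nm (excitation 405 nm) reports SIE-controlled beta-lactamase in ME-180 cells. Cells received compound with 40 pM IL-6 for 5 hrs at 37 C; data scaled between 300 pM IL-6 and 125 nM JAK-inhibitor controls.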

The target of test [6] is Glucocorticoid receptor (Homo sapiens) (UniProt P04150). Description: GR-GFP Redistribution (AID 450;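 active means compounds whose dose series gives a full or clear partial fitted curve of increased nuclear translocation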; further: potency means the concentration at half of the fitted maximal effect). The following applies: U2OS GR-GFP nuclear translocation, laser cytometry, 2 h.
Chain of Glucocorticoid receptor (Homo sapiens) (P04150 whole entry, looked up, the tested form may be a part): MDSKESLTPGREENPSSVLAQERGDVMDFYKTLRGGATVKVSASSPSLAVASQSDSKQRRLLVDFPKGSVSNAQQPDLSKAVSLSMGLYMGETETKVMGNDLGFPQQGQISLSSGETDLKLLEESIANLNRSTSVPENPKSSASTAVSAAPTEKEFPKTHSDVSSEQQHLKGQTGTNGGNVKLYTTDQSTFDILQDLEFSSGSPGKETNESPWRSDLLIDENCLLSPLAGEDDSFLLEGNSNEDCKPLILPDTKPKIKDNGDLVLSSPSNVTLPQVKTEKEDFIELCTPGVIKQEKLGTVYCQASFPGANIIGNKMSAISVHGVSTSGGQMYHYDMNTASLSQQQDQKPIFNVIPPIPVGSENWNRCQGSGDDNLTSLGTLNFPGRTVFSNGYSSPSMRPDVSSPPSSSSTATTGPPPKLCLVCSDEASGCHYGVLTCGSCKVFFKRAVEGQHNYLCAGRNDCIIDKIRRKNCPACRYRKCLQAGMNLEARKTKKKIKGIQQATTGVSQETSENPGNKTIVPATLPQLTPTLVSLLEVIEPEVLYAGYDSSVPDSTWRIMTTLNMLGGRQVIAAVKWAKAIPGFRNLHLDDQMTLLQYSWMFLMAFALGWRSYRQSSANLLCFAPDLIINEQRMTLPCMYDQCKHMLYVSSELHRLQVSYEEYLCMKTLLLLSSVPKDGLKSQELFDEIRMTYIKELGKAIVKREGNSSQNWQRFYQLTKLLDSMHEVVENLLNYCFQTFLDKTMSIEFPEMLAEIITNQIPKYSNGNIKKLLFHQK
Test [7] shares this target. In words: GR-EFC Redistribution (AID 451; calls by dose curve; further: potency means the concentration at half of the fitted maximal effect). The following applies: CHO-K1 GR-EFC translocation, beta-gal luminescence, 2 h. In a few lines: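 CHO-K1 cells stably expressing nuclear-localized β-gal enzyme acceptor and GR fused C-terminally to the enzyme donor fragment; ligand-driven nuclear translocation restores β-gal by complementation. Compounds titrated up to 46 uM final, 2 h at 37 °C; luminescence read.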

The target in test [8] is Mitogen-activated protein kinase 10 (Mus musculus) (UniProt Q61831). Description: JNK3 AlphaScreen Assay (AID 530; active means well fitted curve in either direction with a large enough effect, not every such curve was filed as active;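 further: kinase came from lysate of stimulated human HepG2 cells; signal reports phosphorylation of biotinylated GST-cJun 1-79 at Ser73 with 10 µM ATP; on the % scale 0 is the no-effect control and ±100 the full control effect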). Particulars: JNK3 lysate, c-Jun phosphorylation; series mostly up to 57.1 µM. The method in brief:
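Biotinylated GST-cJun(1-79) served as substrate for JNK3 in HepG2 lysates stimulated with IL-1beta and TNF-alpha. ATP was 10 uM final, pH 7.6. Ser73 phosphorylation was quantified by AlphaScreen (680 nm excitation).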
Background: In Alpha technology, singlet oxygen from a donor bead excites a nearby acceptor bead.

For test [9], the target named is 3',5'-cyclic-AMP phosphodiesterase 4B (Homo sapiens) (UniProt Q07343). Description: qHTS Assay for Inhibitors of PDE-IV (AID 607; active means well fitted activation curve with a large enough effect in the main read-out, with a control signal flat, not every such curve was filed as active; further: % of control where 0% means no effect). Particulars: HEK293 ACTOne CNG channel cells, membrane potential fluorescence; series mostly up to 22.9 µM. The method in brief: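 The readout is membrane depolarisation from a cAMP-sensing CNG channel, detected with a potential dye at ex 535/em 590. Cells were HEK293-derived (endogenous PDE-IV) at 1000 cells/well, titrated up to 22.9 uM final.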
Chain of 3',5'-cyclic-AMP phosphodiesterase 4B (Homo sapiens) (Q07343 whole entry, looked up): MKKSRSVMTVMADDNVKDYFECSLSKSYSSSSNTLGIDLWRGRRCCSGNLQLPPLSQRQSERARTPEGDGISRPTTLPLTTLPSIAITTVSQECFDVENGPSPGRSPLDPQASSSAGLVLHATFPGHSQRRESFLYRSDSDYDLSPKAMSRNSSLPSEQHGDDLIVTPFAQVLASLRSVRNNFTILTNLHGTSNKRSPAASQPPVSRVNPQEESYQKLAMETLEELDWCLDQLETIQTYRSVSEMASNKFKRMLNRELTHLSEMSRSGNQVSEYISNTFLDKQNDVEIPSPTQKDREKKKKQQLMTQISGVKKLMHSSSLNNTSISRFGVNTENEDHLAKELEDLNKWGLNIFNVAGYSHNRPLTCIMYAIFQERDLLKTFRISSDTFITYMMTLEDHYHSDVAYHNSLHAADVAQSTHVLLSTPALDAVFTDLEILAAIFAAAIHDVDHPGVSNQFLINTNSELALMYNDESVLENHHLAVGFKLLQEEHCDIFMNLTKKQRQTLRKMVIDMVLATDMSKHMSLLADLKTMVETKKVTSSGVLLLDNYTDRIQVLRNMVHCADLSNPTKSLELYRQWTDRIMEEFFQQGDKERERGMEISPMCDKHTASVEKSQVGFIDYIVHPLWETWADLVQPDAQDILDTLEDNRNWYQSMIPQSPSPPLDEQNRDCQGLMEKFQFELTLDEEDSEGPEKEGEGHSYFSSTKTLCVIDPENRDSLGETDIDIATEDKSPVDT

In test [10] the target is Cytochrome P450 3A4 (Homo sapiens) (UniProt P08684). In words: qHTS Assay for Inhibitors and Substrates of Cytochrome P450 3A4 (AID 884). Further: potency means the concentration at half of the fitted maximal effect; nearly all actives have a fitted effect of over 50% in size. Particulars: recombinant CYP3A4, Luciferin-PPXE luminescence; series mostly up to 57.1 µM. In a few lines:
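Luminescent readout of luciferin produced by CYP3A4 (20 nM) dealkylation of Luciferin-PPXE, 25 uM (its KM). NADPH-driven reaction ran 60 min at RT after 10 min compound preincubation; data scaled to 57 uM ketoconazole as 100% inhibition.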
On the technique in general: In qHTS, concentration-response curves come from the screen itself.

Test [11] shares this target. Description: qHTS Assay for Activators of Cytochrome P450 3A4 (AID 885). Further: nearly all actives have a fitted effect of over 65% in size. The following applies: recombinant CYP3A4, Luciferin-PPXE luminescence, 60 min; series mostly up to 57.1 µM. The method in brief:
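Activators are scored by enhanced luminescence from CYP3A4 conversion of luciferin-PPXE (25uM, equal to KM) to luciferin, after 60 min at RT with an NADPH-regenerating system.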

Test [12] concerns the target Dual specificity protein kinase CLK4 (Homo sapiens) (UniProt Q9HAZ1). Description: qHTS Assay for Inhibitors of CDC-like Kinase 4 (ADP-Glo Assay) (AID 1771). Further: nearly all actives have a fitted effect of over 70% in size. Further: potency means the concentration at half of the fitted maximal effect. The following applies: recombinant CLK4, ADP-Glo luminescence; series mostly up to 80 µM. In a few lines: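 25 nM Clk4, 100 uM RS peptide, 1 uM ATP (final); 2 mM MgCl2, 0.5 mM EGTA, 2.5 mM DTT, 0.01% Triton X-100; 1 hr RT. ADP-Glo readout: ATP depletion 45 min, conversion/luciferase 30 min, luminescence.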

Test [13] addresses Ubiquitin carboxyl-terminal hydrolase 1 (Homo sapiens) (UniProt O94782). Description: Inhibitors of USP1/UAF1: Pilot qHTS (AID 504865).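 Further: rhodamine fluorescence freed from ubiquitin-rhodamine substrate followed over time; top concentration of the series differs between compounds; on the % scale 0 is the no-effect control and ±100 the full control effect; nearly all actives have a fitted effect of over 35% in size.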 The following applies: purified USP1/UAF1, Ub-rhodamine cleavage fluorescence; series mostly up to 54.9 µM. In a few lines:
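USP1/UAF1 complex (1nM) preincubated with compound 15 min at room temperature, then Ub-Rho substrate (150nM final) added. Fluorescence read kinetically at 480/540 nm, 6 reads every 60 seconds. Buffer: 50mM HEPES pH 7.8, 0.5mM EDTA, 0.1 mg/ml BSA, 1mM TCEP, 0.01% Tween-20.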

The nature of test [14]: Primary qHTS for small molecule stabilizers of the endoplasmic reticulum resident proteome: Secreted ER Calcium Modulated Protein (SERCaMP) assay (AID 1508630). Further: on the % scale 0 is the no-effect control and ±100 the full control effect. The following applies: SH-SY5Y GLuc-SERCaMP (Gaussia luciferase released on ER calcium loss) secretion, thapsigargin, luminescence; series mostly up to 38.4 µM. The method in brief:
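The SH-SY5Y reporter protocol was run at 3 concentrations up to 38.3 uM (primary) or 11 concentrations (follow-up): 16 h compound, 100 nM thapsigargin for 4 h, then extracellular luciferase luminescence.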

For test [15], the target named is Cytochrome P450 2C19 (Homo sapiens) (UniProt P33261). Description: qHTS Assay for Inhibitors and Substrates of Cytochrome P450 2C19 (AID 899). Further: potency means the concentration at half of the fitted maximal effect; nearly all actives have a fitted effect of over 60% in size. The following applies: recombinant CYP2C19, luciferin-H EGE luminescence; series mostly up to 57.1 µM. The method in brief: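 Human CYP2C19 (5nM) with Luciferin-H EGE at 10uM (its KM) in 50mM KPO4 was preincubated with compound for 10 min at 37C. NADPH regeneration started a 60 min 37C reaction. Luciferin was read by luminescence, normalized to 57uM ketoconazole.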
Chain of Cytochrome P450 2C19 (Homo sapiens) (P33261 whole entry, looked up): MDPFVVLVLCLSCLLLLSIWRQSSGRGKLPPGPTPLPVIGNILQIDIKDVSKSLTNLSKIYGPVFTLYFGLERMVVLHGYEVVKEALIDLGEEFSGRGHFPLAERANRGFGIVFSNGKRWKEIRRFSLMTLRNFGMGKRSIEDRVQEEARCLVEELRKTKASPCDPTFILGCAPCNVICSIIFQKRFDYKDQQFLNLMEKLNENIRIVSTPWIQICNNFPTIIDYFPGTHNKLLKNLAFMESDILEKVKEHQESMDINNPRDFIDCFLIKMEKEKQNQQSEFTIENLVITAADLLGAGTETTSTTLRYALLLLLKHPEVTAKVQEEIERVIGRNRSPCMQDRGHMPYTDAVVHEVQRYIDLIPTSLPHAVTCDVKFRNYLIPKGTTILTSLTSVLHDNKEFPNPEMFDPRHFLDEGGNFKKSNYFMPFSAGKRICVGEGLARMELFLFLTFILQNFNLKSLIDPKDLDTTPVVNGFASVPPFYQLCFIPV

Test [16] concerns the target Dual specificity protein kinase CLK4 (Homo sapiens) (UniProt Q9HAZ1). Description: qHTS Assay for Inhibitors of CDC-like Kinase 4 (ADP-FP Assay) (AID 1795). Further: on the % scale 0 is the no-effect control and ±100 the full control effect; nearly all actives have a fitted effect of over 60% in size. Particulars: Transcreener ADP fluorescence polarization; series mostly up to 50 µM. In a few lines:
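Recombinant human Clk4 (6.25 nM) phosphorylated RS repeat peptide (100 uM) with 1 uM ATP in Tris pH 7.5/MgCl2/EGTA/DTT/Triton buffer for one hour. ADP was quantified by Transcreener competitive fluorescence polarization against an ADP calibration curve.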

Test [17] is described as follows: qHTS Assay for Identification of Small Molecule Agonists for Hypoxia Response Element Signaling Pathway (AID 914; active means well fitted activation curve with a large enough effect in the signal ratio, with a control signal flat, not every such curve was filed as active; the % refers to the signal ratio; further: potency means the concentration at half of the fitted maximal effect). The following applies: ME-180 (cervical carcinoma) HRE-bla reporter, beta-lactamase ratio, CoCl2, 17 h; activation: stronger effect = higher value. The method in brief:
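HRE-bla ME-180 cells, overnight plating in Opti-MEM with 0.5% dialyzed FBS; cpd titration + EC50 CoCl2, 17 h, 37 degrees Celsius; CCF4 2.5 h RT; 460/530 nm ratio; AC50.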

Chain of Lysosomal acid glucosylceramidase (Homo sapiens) (P04062 whole entry, looked up): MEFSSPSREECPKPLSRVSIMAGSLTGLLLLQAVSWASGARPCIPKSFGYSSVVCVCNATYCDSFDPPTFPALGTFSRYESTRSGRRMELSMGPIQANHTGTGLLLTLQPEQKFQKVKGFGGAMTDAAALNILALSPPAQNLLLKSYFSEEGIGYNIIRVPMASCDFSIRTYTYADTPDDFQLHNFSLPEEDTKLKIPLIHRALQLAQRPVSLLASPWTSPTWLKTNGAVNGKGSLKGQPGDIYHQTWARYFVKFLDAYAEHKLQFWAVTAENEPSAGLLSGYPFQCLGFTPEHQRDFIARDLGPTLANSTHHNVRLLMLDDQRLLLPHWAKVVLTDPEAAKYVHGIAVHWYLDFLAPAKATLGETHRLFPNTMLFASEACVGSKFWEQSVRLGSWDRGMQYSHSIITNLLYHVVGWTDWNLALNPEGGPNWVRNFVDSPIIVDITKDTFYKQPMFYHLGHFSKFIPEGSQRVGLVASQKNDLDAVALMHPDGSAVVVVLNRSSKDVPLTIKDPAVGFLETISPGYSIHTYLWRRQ
Chain of Dual specificity protein kinase CLK4 (Homo sapiens) (Q9HAZ1 whole entry, looked up): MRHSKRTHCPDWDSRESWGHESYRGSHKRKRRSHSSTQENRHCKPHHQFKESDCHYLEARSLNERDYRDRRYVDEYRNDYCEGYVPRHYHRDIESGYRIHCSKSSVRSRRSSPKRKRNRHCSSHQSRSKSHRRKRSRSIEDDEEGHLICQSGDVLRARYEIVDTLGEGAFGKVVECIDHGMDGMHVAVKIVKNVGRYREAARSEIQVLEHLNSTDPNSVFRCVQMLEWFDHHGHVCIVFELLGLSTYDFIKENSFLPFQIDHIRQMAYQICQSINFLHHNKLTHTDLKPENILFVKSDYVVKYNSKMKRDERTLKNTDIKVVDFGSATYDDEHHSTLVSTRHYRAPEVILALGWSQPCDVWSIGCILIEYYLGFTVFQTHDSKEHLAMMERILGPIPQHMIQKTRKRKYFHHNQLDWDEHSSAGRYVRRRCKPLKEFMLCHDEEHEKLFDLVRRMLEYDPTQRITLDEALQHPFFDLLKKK
Chain of Ubiquitin carboxyl-terminal hydrolase 1 (Homo sapiens) (O94782 whole entry, looked up): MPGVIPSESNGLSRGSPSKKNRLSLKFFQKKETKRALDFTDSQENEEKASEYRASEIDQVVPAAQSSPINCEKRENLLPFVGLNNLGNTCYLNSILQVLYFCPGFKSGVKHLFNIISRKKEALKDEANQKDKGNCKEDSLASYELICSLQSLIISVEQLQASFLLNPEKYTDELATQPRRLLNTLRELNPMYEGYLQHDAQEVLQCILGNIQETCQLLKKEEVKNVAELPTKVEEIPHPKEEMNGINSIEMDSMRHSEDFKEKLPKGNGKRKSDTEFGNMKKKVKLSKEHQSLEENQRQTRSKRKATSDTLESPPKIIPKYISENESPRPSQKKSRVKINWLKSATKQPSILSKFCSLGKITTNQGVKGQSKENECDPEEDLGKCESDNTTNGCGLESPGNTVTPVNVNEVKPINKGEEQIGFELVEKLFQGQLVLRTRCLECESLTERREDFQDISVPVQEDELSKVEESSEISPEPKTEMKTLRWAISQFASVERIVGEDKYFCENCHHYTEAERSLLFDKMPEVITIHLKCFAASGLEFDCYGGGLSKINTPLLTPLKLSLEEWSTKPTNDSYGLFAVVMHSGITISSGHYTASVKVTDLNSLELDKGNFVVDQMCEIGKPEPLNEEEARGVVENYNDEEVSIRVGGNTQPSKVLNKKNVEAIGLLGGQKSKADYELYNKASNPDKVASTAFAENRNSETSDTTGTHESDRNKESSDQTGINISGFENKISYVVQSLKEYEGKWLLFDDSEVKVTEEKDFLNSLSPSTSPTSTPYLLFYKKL
Chain of Cytochrome P450 3A4 (Homo sapiens) (P08684 whole entry, looked up): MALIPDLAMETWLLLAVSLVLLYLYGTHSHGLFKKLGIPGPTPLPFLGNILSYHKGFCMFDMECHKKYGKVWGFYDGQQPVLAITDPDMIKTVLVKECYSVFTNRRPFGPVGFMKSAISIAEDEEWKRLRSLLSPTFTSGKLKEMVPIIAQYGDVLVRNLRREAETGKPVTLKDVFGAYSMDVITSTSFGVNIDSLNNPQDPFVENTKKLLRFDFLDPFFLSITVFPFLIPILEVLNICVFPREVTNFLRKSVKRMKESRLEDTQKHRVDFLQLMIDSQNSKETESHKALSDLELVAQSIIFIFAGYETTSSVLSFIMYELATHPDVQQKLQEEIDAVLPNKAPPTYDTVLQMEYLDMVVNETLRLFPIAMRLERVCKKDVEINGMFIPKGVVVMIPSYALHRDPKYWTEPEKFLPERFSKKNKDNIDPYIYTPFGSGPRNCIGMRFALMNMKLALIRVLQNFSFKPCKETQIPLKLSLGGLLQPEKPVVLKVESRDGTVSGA

Consider `COc1cccc(-c2cc(NCc3cccnc3)ncn2)c1`, for which the Potency was above 11.4 µM in test [1]; 0.631 µM (active) in test [3]; above 46 µM in [6]; above 46 µM in [7]; 3.98 µM (active) in test [10]; 14.1 µM (active) in test [12]. Moreover, the values for the activity change, negative = inhibition in test [2] and in test [4] were 12.8% and 0.0139%, respectively. The activity, negative = inhibition in test [5] is -7.08%. Also, the Potency result in [8], in test [9], in test [11] and in [13] was “inactive” each time. In test [14], the outcome was inactive.
`CS(=O)(=O)Nc1cccc(-c2cncnc2NCc2cccnc2)c1`: the Potency in test [1] is above 11.4 µM; in test [3] it was 15.8 µM (active); in test [6], above 46 µM; in test [7] it was above 46 µM; in test [15], 3.16 µM (active). Further, the activity change, negative = inhibition was 10.9% in test [2] and -3.98% in test [4]. The activity, negative = inhibition in [5] is -1.28%. Moreover, the Potency result in test [8], in test [9], in test [11], in [12] and in test [13] was “inactive” each time. For the same compound, the outcome in test [14] was inactive.
As for `c1ccc(CNc2nc(-c3ccc4c(c3)OCO4)nc3ccccc23)cc1`, the Potency in test [1] was above 11.4 µM; in [3] it was 0.501 µM (active); in test [6], above 46 µM; in test [7], above 46 µM. Also, the activity change, negative = inhibition in test [2] is -7.19%; in [4], -23.9%. For the same compound, the activity, negative = inhibition in [5] is -13%. In addition, the Potency result in test [8], in test [11], in test [12], in test [16] and in test [13] was “inactive” each time. The outcome in test [14] was inactive.
For `CNc1nc(-c2ccc(C(=O)N(C)C)cc2)nc2ccccc12`, the activity change, negative = inhibition was 7.59% in test [2] and 23.4% in test [4]. Moreover, in test [5], the activity, negative = inhibition is -0.956%. Also, the values for the Potency in test [6], in test [7] and in test [12] were above 46 µM, above 46 µM and 28.2 µM (active), respectively. Moreover, the Potency result in test [8], in test [9] and in test [13] was “inactive” in each case. Besides, the result in test [14] was inactive.
With `CCNc1ncc2nc(-c3ccccc3)c(=O)n(Cc3cccc(OC)c3)c2n1`, the Potency in [1] was above 11.4 µM; in [6] it was above 9.22 µM; in [7], above 46 µM; in test [17] it was 3.16 µM (active). In addition, the Potency entry in test [8], in test [11], in test [12], in test [16] and in test [13] was “inactive” throughout. In test [14], the result was inactive.
For the compound `COc1ccc(-c2nc3cnc(OC)nc3n(CCc3ccccc3)c2=O)cc1`, the Potency in test [1] was above 11.4 µM; in test [3], 6.31 µM (active); in test [6] it was above 9.22 µM; in test [7], above 46 µM. Also, the activity change, negative = inhibition in test [4] was 1.97%. Besides, the activity, negative = inhibition in test [5] was 2.61%. In addition, the Potency entry in [8], in [11], in test [12], in [16] and in test [13] was “inactive” each time. The result in [14] was inactive.
Take `COc1ccc2[nH]cc(CCNc3ccnc(-c4ccc(C(=O)N(C)C)cc4)n3)c2c1`: the Potency in [1] was above 11.4 µM; in test [3] it was 12.6 µM (active); in [6] it was above 46 µM; in test [7] it was above 46 µM; in [10] it was 3.16 µM (active). The activity change, negative = inhibition is -14.6% in test [2] and -3.74% in test [4]. Also, the activity, negative = inhibition in [5] was -20.4%. The Potency result in [8], in test [9], in [16] and in test [13] was “inactive” in each case. In addition, the result in test [14] was inactive.
